# Measurements published in PubChem BioAssay AID1347423 (Functional Genomics Laboratory (NCATS/FGL), 2020).
# About 210 (0.4%) of roughly 52,000 sequences were called active.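 How the source made its calls: active means gene whose silencing raises cell survival under the drug, median off-target-corrected z-score across its silencing RNAs 2 or more; inactive means the rest.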 The entries come from a sample that favours actives as a whole.
# Assay: Resistance to Poly (ADP-Ribose) Polymerase inhibitor: Gene Identification via Genome-wide siRNA Screen
# Conditions: mouse BRCA2 R2336H ES cells, olaparib, CellTiter-Glo viability; stronger effect = higher value
# Outline: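 Mouse BRCA2 R2336H ES cells were reverse-transfected with siRNA (20 nM final), treated at 48 h with 500 nM olaparib, and read by CellTiter-Glo after 72 h. Scores: MAD-based z per siRNA, median per gene, seed off-target correction.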
row,Sequence,z-score
1,GCAGAUAUUCUCUGUGCAGTT against Ccnf,2.22 (inactive)
2,GGCCAGCAGACUAUUUAUUTT against 1110021N07Rik,-1.57 (inactive)
3,GGACAAAGGUGUCAACUCCTT against Crmp1,-0.491 (inactive)
4,UCAAACUAGGUGCUGUUGUTT against Olfr584,-1.11 (active)
5,GGCCAAUGAUGAUAACAAATT against Catnd2,0.564 (inactive)
6,CCCUAAUAGAACUAAUGAATT against Kpnb1,-3.47 (inactive)
7,GCGGCAUAUGCCUACUCUUTT against Slc6a12,-1.46 (active)
8,GUCUCUCUUUUAACAUGCUTT against Ceacam13,2.49 (inactive)
9,GCAAUGUCGCCAAACGUAATT against Zfpn1a1,-0.213 (inactive)
10,GCACGUAGUAAGAUGUUACTT against Rqcd1,2.53 (active)
11,GGACUUGUGGCUGAAAACCTT against Slc22a7,0.176 (inactive)
12,CGGUAUCUCAACUUUUACATT against Stra8,0.301 (inactive)
13,GGCCUUCAAUCACCUAGAGTT against Pde6g,2.23 (active)
14,GCCAGGAUAUGGAUAUGCATT against 1520401A03Rik,1.47 (inactive)
15,GGUGAAAACCCUAACAGUCTT against A130007F10Rik,0.653 (inactive)
16,CCACCAGACUCAUAUUAACTT against LOC433501,-0.496 (inactive)
17,CCCACUUAUAUAUGUAGUUTT against 2410187C16Rik,-0.391 (inactive)
18,GCAUCAAAAUCGGUUUCUGTT against 4930526D03Rik,-0.28 (inactive)
19,GGAGUCAAGUCCACAUACATT against Usp47,-0.927 (active)
20,GGAGUAAUCAUGCUGGAGCTT against 9930104L06Rik,0.406 (inactive)
21,GGAGCAAAUCCAGAGCAACTT against Actr8,2.88 (active)
22,GUCCAUCAGCAGCUCAAUGTT against Ifna5,-0.126 (inactive)
23,GGUGCAGCCACGAAAACAUTT against Lmln,1.57 (inactive)
24,CGGGAACUCACCGAAAAGATT against 4921521N14Rik,0.566 (inactive)
25,GGUUAUCACUCCUCAACAATT against Foxp1,-0.826 (inactive)
26,GGUCGGUGUUUUAUCUGCUTT against BC019537,-1.19 (inactive)
27,CGUACUCUAUGAGGUGCCATT against Rab6ip1,0.703 (inactive)

row,Sequence,z-score
1,GGAAGGAAGAAAAAAUAGUTT against Acat1,-0.146 (inactive)
2,GGAAUUCAACUCAGAUAAGTT against C3,-0.52 (inactive)
3,GGAACAUUACAAAAGCUCUTT against Slfn1,-0.715 (inactive)
4,GGGAUGAGUAUGCUUAUGGTT against Rgpr,0.176 (inactive)
5,CCAAAUACGACUUACGAAATT against Ncam2,0.897 (inactive)
6,GGAAAAGUCCUGUAAAAUUTT against Dmrta1,0.431 (inactive)
7,GCUGAGAGAAAGGUUCACATT against Tube1,-1.3 (inactive)
8,GGCAAGAAUCAAGGAGAGATT against Nek1,1.44 (inactive)
9,GGCCUAUCUUCCCAGGAAATT against Mapk1,1.76 (active)
10,GGAGUACCUGGACAUUGUGTT against 1110032N12Rik,0.677 (inactive)
11,GCUCAGACCAUAGUUUCUATT against A930002I21Rik,1.53 (inactive)
12,GGUAUGAGUGAAGAAAAGATT against Ifi205,-0.37 (inactive)
13,GGAGAAACUUCAACUCUUATT against Resp18,0.73 (inactive)
14,CCGAAAGAACACAAUCUAUTT against Ifi16,-0.1 (inactive)
15,GGAUGUCCCACUGCUUUACTT against 5730466C23Rik,-0.562 (inactive)
16,CUAGUAGGGUCAGAAUUUUTT against Olfr329,2.11 (inactive)
17,GGAGGAGAGGUACAAACGGTT against Cxxc1,-1.2 (inactive)
18,GGUACCUGUUUGUUUUACATT against Epb4.1l4b,5.02 (inactive)
19,GGUUGACAUCGACCAAUCATT against Klhl1,1.3 (active)
20,GGUGGUCUAAGUCCUGACATT against Hmx1,-0.564 (inactive)
21,GCCACCUCAAUGAAAGGAGTT against Slc23a1,0.609 (inactive)
22,GGAAUUUUAGCGGAUGAUATT against Smarca3,1.54 (active)
23,GGCUCCACCAAAGCCUGUUTT against 2310066N05Rik,-2.31 (inactive)
24,CCCAAUAAAACUUCCGGGATT against BC021608,0.531 (inactive)
25,GGCACAUGCCCUUUUCUACTT against Cog1,0.266 (inactive)
26,GUCACUUGGCUUCCAUUGATT against Olfr510,1.19 (active)
27,GGACAAGCUCCAAAACAACTT against Sfrs4,-1.45 (inactive)

row,Sequence,z-score
1,GGCCUAAGGACAAUUAUUUTT against 9130022A01Rik,0.222 (inactive)
2,CCAUUUAACCGUAAGACGUTT against Krtap8-2,0.535 (inactive)
3,GGAAUACUUAUAGCUGACUTT against Rdhe2,0.32 (inactive)
4,GGACCAGGUUCACUUCCCUTT against Ovol1,0.343 (inactive)
5,GGAAGCUGGUUCCUGUUUUTT against Bid3,2.66 (active)
6,GGUGGUUACAACCGAAGCATT against Fus,2.95 (active)
7,GGCCCAUUUUGGUGUGCAUTT against Hyal3,-0.6 (inactive)
8,GAGCCUUCUAAGUCUGCACTT against Hist1h2bb,0.996 (inactive)
9,CCUUCGAACUCGAAAAAUUTT against Olfr722,0.346 (inactive)
10,GGGCAUACAUAUAACCUAUTT against Plekhc1,0.785 (inactive)
11,GCCUCACAACUCUUACACCTT against Ptprc,0.888 (inactive)
12,GGCAUCACUGAUGAAUGAATT against Pacsin2,-0.947 (active)
13,CGGACUAAGUUUCAAAUCGTT against Pcdha2,-0.594 (inactive)
14,GGAAUUGUACAAAUGACCUTT against Adam29,-0.0465 (active)
15,GGACCACCUAAGUUUAAGCTT against Pde6g,2.55 (active)
16,GGGCUAUAACCCUGAAGAUTT against Rarg,1.67 (active)
17,GCCAGAAACUAAUGAGAUCTT against 1110001E17Rik,1.17 (active)
18,CCAAGUUCACAAUUGUUCUTT against Gm457,-0.19 (inactive)
19,GCAGCUGGCUGCUUUCACATT against AV028368,-0.955 (inactive)
20,CGGUGAAAAACCUAUGUAUTT against 1700028P14Rik,0.894 (inactive)
21,GGCCUAAAUUGACAAACUUTT against Mgea5,0.366 (inactive)
22,GGACUUUGAAGAGGACAAUTT against Dhx38,-2.18 (inactive)
23,GUCAUCAAACUAGGUGCUGTT against Olfr584,5.09 (active)
24,GCUUGAUCAACAAGUGGAGTT against Nup62,-1.64 (inactive)
25,GGACCUCAGCGAAGACAAUTT against BC034097,2.03 (active)
26,GGUCAUGGAAGAAGCAAAGTT against 5730555F13Rik,2.7 (inactive)
27,GGGCAGAGUGAUGUUGUCATT against Gsdmdc1,-1.93 (inactive)

row,Sequence,z-score
1,GGACACUUAGCAGCAAAGGTT against Lsm7,-1.42 (inactive)
2,GGUUAAAGAAGCCAUGAAATT against Olfr480,1.26 (inactive)
3,CCCAUGUUCGAUGGGAAAGTT against Adprt1,0.293 (active)
4,CGAACCUACAGAGCUCAUGTT against Rpl17,-2.32 (inactive)
5,CCAGAACUUCCCAUUAAAATT against Alg8,-0.0137 (inactive)
6,GCAGGGACCGUCUAUAACUTT against Ptprb,-0.654 (inactive)
7,GGCUGAAGCAGUCUGUUGCTT against Rpp14,-0.655 (inactive)
8,GGAAGUGUUUGAUGUCUUATT against Stk4,-1.1 (inactive)
9,GGAGAAGAAGAAAAGAACATT against Pom121,-3.12 (inactive)
10,CGCAGAAGCUAAUAAACAGTT against Psmb6,-1.52 (inactive)
11,CCAUGCAUCUAAGUCUCGATT against Trpm3,1.35 (inactive)
12,GGAUGAUUUCCAGAGAGUATT against Rdh5,-1.33 (inactive)
13,GGAAUCGUCUGAGAAAUUCTT against Lgmn,0.618 (inactive)
14,CACUCAGCUCAAUGACCUGTT against Ifna14,-0.514 (inactive)
15,GGACACAAAUGACAUCAACTT against Ptpns1,-0.156 (inactive)
16,GGGACUUUCAUAAUGCCAGTT against Snip1,0.733 (inactive)
17,GCGAUUCAAACUUAUUCGATT against Pcdhb15,0.749 (inactive)
18,GACAAGACAAGUUUUGGUATT against Elmo1,-0.497 (inactive)
19,GGUUGUGGAACUAGAAUAUTT against Wdr12,-1.25 (inactive)
20,CCGUCUAUACAUCUUUCCATT against D630005B22Rik,-1.51 (inactive)
21,GGAAACAACGGAUCCAAAATT against Plcb3,2.47 (active)
22,GCUUGUGAAAAAUUAUGAGTT against Ipo7,-1 (inactive)
23,GCACUGGAAUCAAACCAUCTT against Ppp2r5b,2.45 (active)
24,GGCAAGAGAAUUCAGAUCUTT against Slc5a1,2.6 (inactive)
